Rows were chosen to be rich in hits. Some 3% of all compounds tested hit in one or more screens of this group.
Nrf2 block – Nrf2 qHTS screen for inhibitors; Potency, µM (series often up to 46 µM), inactives show top-dose activity change, negative = inhibition, hits mostly inhibitors; A549 ARE-Fluc reporter, luciferase luminescence, 18-24 h; hit rate 2.1% among 360,000; further: on the % scale 0 is the no-effect control and ±100 the full control effect; nearly all actives have a fitted effect of over 60% in size
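Reporter: ARE-Fluc in A549. Exposure: 18-24 h, 37 °C, 5% CO2, 5% FBS OPTI-MEM. Readouts: fluorescent cytotoxicity (CellTiter-Fluor), then luminescent Nrf2 signal after BugLite.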
TrxR1 inh – qHTS Assay for Inhibitors of Mammalian Selenoprotein Thioredoxin Reductase 1 (TrxR1): qHTS. recombinant rTrxR1, NADPH fluorescence consumption, selenite substrate. hit rate 1% among 390,000. Potency, µM (top dose mostly 114 µM), without a hit: at the highest dose activity change, negative = inhibition, most hits filed as inhibitors; further: on the % scale 0 is the no-effect control and ±100 the full control effect; nearly all actives have a fitted effect of over 65% in size
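Rat TrxR1 (90 nM in the dispensed reagent) was pre-reduced with 400 uM NADPH for 5 min at room temperature, then incubated with compound for 15 min. After 400 uM selenite was added, NADPH fluorescence (Ex 340/Em 450 nm) was followed for 8 min.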
A549 viability – Nrf2 qHTS screen for inhibitors: counterscreen for cytotoxicity | hit rate 0.16% among 390,000 | A549 ARE-Fluc cells, CellTiter-Fluor viability, 18-24 h | Potency, µM (titrated, usually from 46 µM), inactives show at the highest dose activity change, negative = cytotoxicity, hits mostly inhibitors; further: on the % scale 0 is the no-effect control and ±100 the full control effect
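Cytotoxicity counterscreen: CellTiter-Fluor fluorescence was measured in A549 ARE_Fluc cells after 18-24 h of compound exposure in a concentration series. The subsequent BugLite luminescent read reports ARE-luciferase activity.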
TrxR1 substrate – qHTS Assay for Substrates of Mammalian Selenoprotein Thioredoxin Reductase 1 (TrxR1): qHTS | Thioredoxin reductase 1, cytoplasmic (Rattus norvegicus), O89049 | AID 588456, 2011 | purified TrxR1 substrate turnover, NADPH consumption readout | Potency, µM (titrated, usually from 114 µM), inactives show at the top dose activity change, negative = substrate turnover | hit rate 0.01% among 390,000; further: on the % scale 0 is the no-effect control and ±100 the full control effect; nearly all actives have a fitted effect of over 50% in size
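Rat TrxR1, dispensed at 90 nM, was prereduced with 400 uM NADPH (final) for 5 min at ~22 deg C, then incubated with compound 15 min before 400 uM selenite. A first-read NADPH fluorescence drop versus no-compound background flagged substrates.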
GALK inhibitor – qHTS Assay for Inhibitors of Human Galactokinase (GALK); P51570; Purified GALK, Kinase-Glo residual ATP luminescence; Potency, µM (doses to about 57.5 µM), for the others: top-dose activity change, negative = inhibition, usual class: inhibitors; hit rate 0.007% among 270,000; AID 1868, 2009; further: on the % scale 0 is the no-effect control and ±100 the full control effect
Target sequence (P51570 whole entry, looked up): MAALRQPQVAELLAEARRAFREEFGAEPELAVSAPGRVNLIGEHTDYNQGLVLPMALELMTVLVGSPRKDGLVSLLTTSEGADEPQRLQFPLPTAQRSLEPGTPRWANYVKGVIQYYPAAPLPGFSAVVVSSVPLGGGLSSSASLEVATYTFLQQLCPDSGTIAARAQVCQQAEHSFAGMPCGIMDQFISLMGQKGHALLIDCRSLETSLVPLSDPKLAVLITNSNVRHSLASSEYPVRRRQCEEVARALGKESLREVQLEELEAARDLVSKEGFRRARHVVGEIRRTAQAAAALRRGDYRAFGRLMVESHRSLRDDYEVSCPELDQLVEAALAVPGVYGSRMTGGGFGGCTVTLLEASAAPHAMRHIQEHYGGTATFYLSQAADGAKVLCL
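Compounds were pin-transferred into ATP buffer (35 uM final), then GALK plus galactose (5 nM, 100 uM final) was added. After 1 h at room temperature, Kinase-Glo Plus was added and luminescence read after 10 min.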
Nrf2 activator – qHTS of Nrf2 Activators; AREc32 ARE-luciferase reporter (MCF7-derived line), luminescence, 24 h; Potency, µM (series often up to 46.1 µM), for the others: at the top dose activation, actives largely listed as activators; AID 624171, 2012; hit rate 0.31% among 410,000; further: % of control where 0% means no effect; nearly all actives have a fitted effect of over 65% in size
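Each well held 1000 AREc32 cells, which were incubated with compound for 24 hr at 37 deg C after overnight attachment, and ARE reporter activity was quantified by firefly luciferase luminescence.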
* hit, by the source's call; u = inconclusive; x = no result given; [ ] = dose if it differs, or a comment. The call rests on the fitted dose curve; in most records, active means well fitted curve in the direction sought with a large enough effect; inconclusive means small, poorly fitted or top-dose-only effect, or another doubt; inactive means no such curve, though single readings can be large; an effect the other way counts as inactive or inconclusive. Potency means the concentration at half of the fitted maximal effect.

SMILES	Nrf2 block	TrxR1 inh	A549 viability	TrxR1 substrate	GALK inhibitor	Nrf2 activator
COc1cccc(-c2ccc3ncnc(NCc4ccc5c(c4)OCO5)c3c2)c1	16.4µM*	19.4%	-18.7%	6.4%	x	-0.4%
O=C(N/N=C/c1ccc([N+](=O)[O-])o1)c1sc2ccccc2c1Cl	u	79.4µM*	9.6%	4.7%	-7.7%	-3.5%
COc1cc2c(-c3ccccc3C)nc3c(c(C)nn3-c3ccccc3)c2cc1OC	-8.7%	91.0%	-1.0%	116.9%	x	-1.4%
COc1ccc([C@@H]2C(C#N)=C(N)S[C@@H](c3ccccc3)[C@@H]2[N+](=O)[O-])cc1	20.6µM*	-2.3%	-15.3%	1.1%	-0.5%	1.9%
COc1nc(N(C)S(=O)(=O)c2ccc(C)cc2)nc(C)c1Br	4.11µM*	15.0%	8.0%	-1.1%	3.1%	-0.6%
O=C(NCc1ccco1)c1ccc2c(c1)N(Cc1ccc(Cl)cc1)C(=O)c1ccccc1S2=O (configuration not stated)	-28.3%	22.5%	-10.9%	4.9%	x	5.3%
Nc1ccc(S(=O)(=O)N2CCN(S(=O)(=O)c3c(F)cccc3F)CC2)cc1	-1.1%	x	1.2%	x	x	x
O=C(Nc1nc(-c2ccccn2)cs1)c1cccc(-n2cnnn2)c1	7.31µM*	21.5%	-7.5%	6.3%	-3.6%	0.1%
COc1ccc(CCN(C)C(=O)COC(=O)/C=C/c2ccc(C)o2)cc1OC	-4.7%	15.8µM*	10.4%	-13.8%	x	2.4%
O=C(O)CCc1ccc(-c2ccccc2)n1-c1cccc(C(=O)O)c1	34.8%	44.7µM*	3.5%	3.4%	-2.8%	3.9%
N#Cc1ccc(/C=C/C(=O)c2cccnc2)cc1	7.1%	22.4µM*	0.4%	-9.3%	-1.2%	22.9%
Cc1cc(S(=O)(=O)NCC(c2ccco2)S(=O)(=O)c2ccccc2)ccc1F (configuration not stated)	x	11.4%[57.1 µM]	0.0%	0.4%[57.1 µM]	x	7.9%
COc1cccc2c1Oc1ncccc1N(C(=O)Nc1ccc(F)c(Cl)c1)C2	4.1%	22.5%	-5.5%	2.7%	x	4.9%
C=CS(=O)(=O)c1sc(Cl)c(N2CCOCC2)c1[N+](=O)[O-]	u	0.316µM*	u	0.4%	-4.6%	u
CN(C)CCCN(C(=O)CCOc1ccccc1)c1nc2ccc(F)cc2s1	u	0.631µM*	-27.0%	-3.4%	-0.3%	u
Cc1nc2sccn2c1-c1csc(NCc2ccccc2)n1	8.2µM*	3.4%	-13.8%	5.1%	-0.9%	6.7%
COc1ccccc1NC(=O)CN1C(=O)C(c2ccc(F)cc2)=NC12CCCCC2	16.4µM*	1.0%	-6.3%	-7.6%	x	3.6%
O=S(=O)(c1ccc(Br)cc1)c1nnn2c1nc(NCc1ccc3c(c1)OCO3)c1sccc12	u	31.4%	0.0%	7.2%	x	0.6%
CCn1nc(C)cc1C(=O)OCC(=O)c1ccc(Cl)cc1	18.4µM*	27.1%	1.5%	5.4%	0.1%	0.1%
Cc1cc(N2CCC(C(=O)N(CC(C)C)CC(C)C)CC2)n2nc(C)c(-c3ccc(Cl)cc3)c2n1	1.2%	16.5%	-18.8%	2.8%	x	-0.2%
O=C(Nc1ccc(Br)cc1)c1cccc(-n2cnnn2)c1	-14.6%	15.3%	-5.7%	4.9%	10.2%	2.0%
CC(=O)N1c2ccc(S(=O)(=O)N3CCC(C(=O)N4CCN(c5cccc(C(F)(F)F)c5)CC4)CC3)cc2CC1C (configuration not stated)	u	u	0.9%	-4.0%	-5.7%	3.4%
CCOC(=O)c1c(NC(C)=O)sc2c1CCN(Cc1ccccc1)C2	13.4%	5.9%[57.1 µM]	6.9%	-7.4%[57.1 µM]	x	0.8%
Cc1cc(C)cc(N=Cc2ccc([N+](=O)[O-])s2)c1	-5.5%	u	0.6%	-15.1%	x	u
COc1ccc(N2CCN(C(=O)NCc3noc4ccccc34)CC2)cc1	u	-6.3%	15.9%	1.1%	x	-0.3%
SMILES	Nrf2 block	TrxR1 inh	A549 viability	TrxR1 substrate	GALK inhibitor	Nrf2 activator
Cc1cccc(Cn2c(NCCO)nc3c2c(=O)n(C)c(=O)n3C)c1	4.11µM*	5.5%[57.1 µM]	-18.7%	4.3%[57.1 µM]	1.8%	-0.2%
COc1ccc(CNC(=O)CSc2n[nH]c(-c3ccc(OC)cc3)n2)cc1	x	-6.4%[57.1 µM]	u	-5.1%[57.1 µM]	x	2.7%
Cc1ccc(S(=O)(=O)NCCOC(=O)Nc2sc(=S)n(C)c2C)cc1	-7.4%	7.08µM*	2.8%	2.7%	2.2%	-0.7%
CN(C)S(=O)(=O)Oc1ccsc1C(=O)Nc1ccc(Br)cc1	20.6µM*	10.2%[57.1 µM]	u	-2.5%[57.1 µM]	9.0%	11.2%
Cc1ccc(CNC(=O)c2cc(-c3ccccc3C)nn2CC2CC(c3cccnc3)=NO2)cc1 (configuration not stated)	-3.5%	31.5%	-0.8%	1.2%	x	-0.3%
Clc1cccc(-n2ncc3c(NCCC4=CCCCC4)ncnc32)c1	x	-12.0%[57.1 µM]	6.4%	-10.7%[57.1 µM]	x	0.5%
CCCCNC(=O)c1cc(-c2ccc(OC)cc2)nc2n[nH]c(-c3cccc([N+](=O)[O-])c3)c12	x	19.8%[57.1 µM]	-1.9%	1.4%[57.1 µM]	x	-0.8%
COc1cc(C(=O)Nc2nc(-c3ccc(C)cc3)cs2)ccc1OCC(=O)N1CCOCC1	-25.7%	1.8%	7.3%	-3.5%	-3.5%	5.7%
COc1cccc(-c2cc(C(=O)NCc3ccco3)no2)c1	x	-6.2%	-4.8%	8.5%[57.1 µM]	0.2%	0.6%
O=C1NC(=S)NC1=Cc1ccco1	-4.4%	7.94µM*	-0.7%	-10.4%	x	3.0%
O=C(COC(=O)C1(c2ccccc2F)CCCC1)NCc1ccc2c(c1)OCO2	-1.8%	-3.1%	-0.6%	-11.1%	-1.3%	0.3%
Cc1nnc(NC(=O)CSc2ccc(-c3ccco3)nn2)s1	-24.8%	17.8µM*	-4.0%	9.6%	-1.3%	u
COc1ccc(C/C(N)=N/n2cnnc2)cc1	3.8%	3.7%	-2.6%	8.4%	5.5%	-0.1%
Cc1cccc(NC(=O)Cn2nc(-c3ccco3)ccc2=O)c1C	-11.5%	u	0.8%	20.6%	-0.9%	1.8%
Cc1ccc(C(=O)NC(=S)Nc2ccc(N3CCOCC3)cc2)cc1C	-17.5%	u	-6.4%	5.5%[57.1 µM]	7.5%	-0.1%

Screening results: PubChem BioAssay, National Center for Advancing Translational Sciences (NCATS)
